This is part of a sample that, as a whole, favours compounds with a hit. Of some 83,000 tested, about 20% had one in any assay.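 48-hour exposure, single concentration, 96-well plates; percent growth endpoint where 0 means no net growth. Active: below 10.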 Unmarked numbers belong to inactive results. Active and inactive are the calls of the source.

The test system of this test is BT-549 breast. As to the kind of experiment: NCI-60 one-dose screen, 48 h (100 = growth as untreated, 0 = no growth, -100 = all killed). Particulars: 10 µM unless noted. On the procedure: Growth inhibition of the BT-549 human tumor cell line is measured as a screen for anti-cancer activity. Cells are grown in 96 well plates and exposed to the test compound for 48 hours. Compounds are tested at a single concentration, which is 10^-5 M for most compounds. The reported endpoint is percent growth (GI% or GIPRCNT), where numbers from 0 - 100% represent growth inhibition, and numbers from -100% - 0 represent cell death. For example, a value of 40 represents 60% growth inhibition. A value of 0 means no net growth occurred over the course of the experiment. A value of -40 indicates 40% of cells at the beginning of the experiment died by the end of the experiment. A value of -100 means all cells are dead at the end of the experiment.
NCI-60 Human Tumor Cell Lines Screen was performed using the standard one-dose NCI protocol, which is described in more detail at https://dtp.cancer.gov/discovery_development/nci-60/default.htm.
Compounds with GIPRCNT values below 10 were considered active. Activity score was based on GIPRCNT using the following formula: […]
Score is 0 for GIPRCNT values of 100 or above, 50 for GIPRCNT values of 0, and 100 for GIPRCNT values of -100.
Regarding `Cc1cccc([N+](=O)[O-])c1I`, the growth is 110%.
In the case of `COc1cc(C)cc2oc3oc(=O)c(-c4nc5ccccc5s4)cc3c(=O)c12`, the growth is 92.7%.
In the case of `O=[N+]([O-])c1ccc(O)c(-c2nc3ccccc3s2)c1`, the growth was 60.7%.
On to `O=c1[nH]c(CN2CCN(c3cccc(Cl)c3)CC2)nc2cc(Cl)ccc12`, for which the growth was 110%.
With `CCOC(=O)c1nn(C2CCCCO2)c2ccc(NC(=O)CN3CCCC3)cc12` (stereo not given), the growth was 94.3%.
Consider `c1ccc2c(c1)CN(CCCN1CCOCC1)C2`, for which the growth is 121%.
Turning to `Cc1ccc(C2=C/C(=C/c3ccc(Br)cc3)C(=O)N2CCc2ccc(S(N)(=O)=O)cc2)cc1`, the growth is 98.1%.
For the compound `CC1(C)S[C@@H]2[C@H](NC(=O)[C@H](C(=O)O)c3cccs3)C(=O)N2[C@H]1C(=O)O`, the growth is 96.2%.
With `COc1ncc(-c2ccc3nccc(C#CCCCCC(=O)O)c3c2)cc1NS(=O)(=O)c1ccc(F)cc1F`, the growth was 4.54% (active).
`Cc1cc(C)nc(SCC(=O)Nc2cccc(N=Cc3ccccc3O)c2)n1`: the growth was 92.9%.
`CCOC(CNC(=O)c1cccc([N+](=O)[O-])c1)OCC`: the growth was 60.5%.
On to `COc1ccc(-c2ccc(NNC(=O)c3ccc(F)cc3)nn2)cc1OC`, for which the growth is 58.4%.
Take `Ic1ccc2[nH]cc(SSc3c[nH]c4ccc(I)cc34)c2c1`: the growth is 31.5%.
Turning to `c1cc2ccc1CNCCN1CCNCc3ccc(cc3)Oc3ccc(cc3)CNCCN(CCNCc3ccc(cc3)O2)CCNCc2ccc(cc2)Oc2ccc(cc2)CNCC1`, the growth was 82.1%.
The value for `C=C(C)[C@@H]1CC[C@]2(C)[C@H](CC[C@@H]3[C@@H]([C@@](C)(O)CCC=C(C)C)CC[C@]32C)[C@@]1(C)CCC(=O)N1CCN(C)CC1` was -84% [100 µM] (active); that for `COC(=O)[C@]12CCC(C)(C)C[C@H]1C1=CC[C@@H]3[C@@]4(C)C/C(=C/c5cccnc5)C(=O)C(C)(C)[C@@H]4CC[C@@]3(C)[C@]1(C)CC2` was -45.7% [100 µM] (active).
Take `N/C(=N\c1nc2ccccc2[nH]1)NC(=O)Cc1cccc2ccccc12`: the growth is 85.3%.
On to `COc1c(C(C)=O)c(OCCCCOc2c(C(C)=O)c(OC)c3ccoc3c2OC)c(OC)c2occc12`, for which the growth is 98.8%.
For `CCN(CC)c1ccc(/C=C/c2ccc3cc(C)ccc3[n+]2CC)cc1`, the growth was 1.38% (active).
On to `O=S(=O)(c1ccc(N/N=C\c2ccccc2Cl)cc1)c1ccc(N/N=C/c2ccccc2Cl)cc1`, for which the growth was 78.6%.
As to `CC1(C)C(=O)/C(=C\c2cccnc2)C[C@]2(C)[C@H]3CC[C@@H]4[C@H]5[C@H](C(=O)/C=C/c6cccnc6)CC[C@]5(C(=O)O)CC[C@@]4(C)[C@]3(C)CC[C@@H]12`, the growth is -32.2% [100 µM] (active).
With `Cc1ccc(NC(=O)N[C@@H](Cc2cc(F)cc(F)c2)C(=O)N[C@@H]2C(=O)N3CCC[C@H]3C(=O)N3CCCC[C@H]3C(=O)N[C@@H](C)C(=O)N3C[C@H](C)C[C@H]3C(=O)O[C@H]2C)cc1`, the growth is 19.6%.
On to `O=C1/C(=C/c2ccc(OCc3ccccc3)cc2)Oc2cc(OCCN3CCCCC3)ccc21`, for which the growth was 85.3%.
With `CCOC(=O)c1ccc2nc(-c3c(C)nn(-c4ccccc4)c3N3CCOCC3)[nH]c2c1`, the growth is 93.4%.
In the case of `CCCc1cc2cc(-n3nc(C)c4c3CC(C)(C)CC4=O)cc(NC3CCSCC3)c2c(=O)[nH]1`, the growth is 61.5%.
Consider `Cc1ncc(C(=O)Nc2ccc(CN3CCN(C)CC3)c(C(F)(F)F)c2)cc1C#Cc1c(N)ncc2ccc(C#N)cc12`, for which the growth was 51.4%.
The same measure for `CCOC(=O)n1cc(C2=C(c3ccc(OC)c(OC)c3)COC2=O)c2ccccc21`: 0.425% (active); for `COc1cc2c(c(OC)c1OC)-c1ccc(NNC(N)=S)c(=O)cc1[C@@H](NC(C)=O)CC2`: -5.6% (active).
As to `CC1(C)CC[C@]2(C(N)=O)CC[C@]3(C)C(=CC[C@@H]4[C@@]5(C)C/C(=C/c6cccnc6)C(=O)C(C)(C)[C@@H]5CC[C@]43C)[C@@H]2C1`, the growth is -47.9% [100 µM] (active).
Regarding `O=C(Nc1cccc2cccnc12)c1cc(C(=O)c2ccc(Cl)cc2)n2ccc(-c3ccncc3)cc12`, the growth was 93.9%.
For the compound `COc1ccc(OC)c([N+](=O)[O-])c1C(=O)CNC(C)=O`, the growth is 84.5%.
The same measure for `COc1cc(Cl)cc(-c2nn(C(=O)NS(=O)(=O)c3ccccc3)cc2-c2ccncc2)c1`: 36.9%; for `Cc1ccc(-n2nc3n(/c2=N\C(=O)NS(=O)(=O)c2ccc(C)cc2)CCN3C2=NCCN2)cc1`: 84.4%.
On to `C=C1C(=O)O[C@H]2[C@H]1CC/C(COC(=O)NCc1ccc(Cn3c(=O)sn(-c4ccc(Cl)cc4)c3=O)cc1)=C\CC[C@@]1(C)O[C@@H]21`, for which the growth is 66.1%.
Consider `COc1cc(OC)c(/C=C/C(=O)c2c(N)cc(OC)cc2OC)c(OC)c1`, for which the growth is 19.3%.
As to `CC1(C)CC[C@]2(C(=O)O)CC[C@]3(C)C(=CC[C@@H]4[C@@]5(C)C/C(=C/c6ccco6)C(=O)C(C)(C)[C@@H]5CC[C@]43C)[C@@H]2C1`, the growth is -27.2% [100 µM] (active).
With `COc1ccc(C2=C(c3cn(C)c4ccccc34)C(=O)OC2)cc1OC`, the growth is 45.9%.
The same measure for `O=C(NCc1ccccc1)C(Cl)Cl`: 122%.
As to `N=C(N)c1ccc(-c2ccc(-c3ccc(-c4cccs4)s3)s2)cc1F`, the growth was 99.3%.
The value for `Nn1c(Nc2ccc(S(=O)(=O)Nc3ncccn3)cc2)nnc(/C=C/c2c(O)ccc3ccccc23)c1=O` was 101%.
